This passage reports median seed-adjusted z-score results from PubChem BioAssay AID1347426 (Functional Genomics Laboratory (NCATS/FGL), 2020).

The campaign covered roughly 31,000 sequences. About 1,400 (4.5%) were called active.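 The calls were made as follows: active = median seed-adjusted z-score above 1 or below -1; inactive = the rest.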 Many of the other results were omitted from the sample, so actives are more common in it than they were.

The assay is described as follows: Novel Modifiers of Survival Motor Neuron (SMN) Protein: Gene Identification via Genome-wide siRNA Screen.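 Also: luminescence tracks full-length SMN protein made from the SMN2 reporter.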 The following applies: HEK293T SMN2-luciferase reporter, siRNA knockdown, 72 h; actives lie on both sides. Put shortly: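 Genome-wide siRNA screen (10418 genes, 3 siRNAs each, 1 pmol per well) by reverse transfection in HEK293T cells stably carrying an SMN2-luciferase reporter; luminescence after 72 hours, normalized to negative-control siRNA, log10-transformed, MAD-scored.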
CCUCCUCUGCUUAUCGUAUTT against GLT8D1: the median seed-adjusted z-score is 1.22 (active). In the case of CUGCUAGUCUGUCUCCAAATT against SPINK7, the median seed-adjusted z-score was -0.409 (inactive). For GGGUGCACCAGAAACAUUATT against VEZF1 the value was 0.974 (inactive); for GGAUAAUGAUGACGGGAGATT against SYT9, 0.0419 (inactive). Next, GGAUCGGAUAAAUAACAGUTT against HEY2: -0.0831 (inactive). On to CACCUUAACUUCAUCAACATT against SCN4A, for which the median seed-adjusted z-score was -0.681 (inactive). Next, GGGAGACGAUUGUUCAUCATT against XPA: 2.03 (active); CUAUCACCGGAUUAACGAATT against ACOX1: -0.897 (inactive); CGACUUGCUAAGCUACAUATT against MAOA: 0.665 (inactive). With AGCAGGAUAUGAUCCGGAATT against SEC14L4, the median seed-adjusted z-score is -0.714 (inactive).

For the sequence GGACAGAGCAAAAACUUCUTT against DYRK4, the median seed-adjusted z-score is -0.824 (inactive).

With GUGGGAGUCGGGACAUAUATT against MAFK, the median seed-adjusted z-score was 1.73 (active). Next, GGAAACGACCUGUCAAAGATT against PHAX: -0.0716 (inactive); CGUGAUCAAUAGGAAAAUUTT against CCL8: 0.436 (inactive); GCCUUUGGUUCGCAAGUUUTT against DYRK2: 0 (inactive).

Regarding GCCCUAAAGGAGAAAGUCATT against MAT2A, the median seed-adjusted z-score was -1.9 (active). For CUACCGAUGCUGAAAGACATT against PGM3 the value was -0.527 (inactive); for GGGAGAGUGGUGAACGUAUTT against CBR1, -0.6 (inactive). Next, GAGCAUCUUUGAUCGAGAATT against SPINK5: 0.26 (inactive); GGAGGUACGUGGAAAAGCATT against ORC3L: -0.254 (inactive).

Turning to CCUUCUUCUGGAUACCGAUTT against ABCA9, the median seed-adjusted z-score was -0.139 (inactive).

In the case of GCAUCUUUUGGAGAUCGAATT against TC2N, the median seed-adjusted z-score is 0.461 (inactive). As for GACCCAUACAGAAAGUAGATT against SSR1, the median seed-adjusted z-score was -0.434 (inactive). For GAUUUGGUUUCGUAACUUUTT against A2BP1 the value was 1.17 (active); for UGAUGACACCAACCACGAATT against CNP, -0.116 (inactive). As for CGCUGAAGUUUGUCCCUAATT against SEPX1, the median seed-adjusted z-score is -0.0545 (inactive).

For the sequence GCUCCAUCCUUAUUCAACATT against ZIK1, the median seed-adjusted z-score is -0.0627 (inactive). For AGCACAUCUCGGUCCUCCATT against MAPK8IP2 the value was 0.284 (inactive); for GGACGAGAAUGGGAAGAUUTT against ARD1A, -1.05 (active); for GGAUAUCAAUUAUUACGCUTT against LIFR, 0.031 (inactive). For CAGAGGUACUCCACGCAGATT against BHLHA15 the value was -0.199 (inactive); for GCCUUUCAUCAGAUCUUCUTT against DBX1, 0.0137 (inactive); for GAUUAUACAUAUUUCGCAATT against BRCA2, 0 (inactive). For UCAACAUCGUCUACCAGGATT against SCNN1D the value was -1.8 (active); for CGUCUUCCUUGUGCGCCUATT against COL20A1, -0.0033 (inactive); for GGUCGAAGCUGUGCAAGGATT against TPPP, -0.16 (inactive). For the sequence GGGAGGACCUGAACAAGAATT against TAOK2, the median seed-adjusted z-score was 0.28 (inactive). For GGUUGCUAUCAAUACCCUUTT against SLC22A18 the value was -0.654 (inactive). Consider CUGUUUACAUGACCUAUUUTT against MAFG, for which the median seed-adjusted z-score is 0 (inactive). Regarding GGAUGGCAGGGAUUCCGAATT against ZNF213, the median seed-adjusted z-score is 1.37 (active).

Turning to CCAUCUAUUCAGAGACGUATT against MUTYH, the median seed-adjusted z-score is 0.024 (inactive). As to GGUCUAAAGGUGGAGAUAATT against EIF2C2, the median seed-adjusted z-score was -0.183 (inactive). Next, GCAUCUCUAUUGUAGCCCUTT against GHRHR: 0 (inactive); CCUCGUCCGUAGUCUCCUUTT against ADRB1: 1.06 (active). As to GCUGAGGACUUUAAUAUCUTT against GPR175, the median seed-adjusted z-score was 0.245 (inactive). Next, GCAAAUGGGAGGUUGGAAATT against ZIK1: -0.0627 (inactive); GCAGAGACCUACAAAAAGATT against RCN3: -2.44 (active). For GUGGUGGGCUUAUCCUCUATT against NRXN3 the value was 0.897 (inactive); for CGAAUGCAUCAGAUCAACATT against UBA2, 0.694 (inactive). As for GGAGUUCUGUAACUCACUUTT against SLC38A2, the median seed-adjusted z-score is -1.04 (active). With GCUACUUCUCAGUUGCUAATT against NDST4, the median seed-adjusted z-score was 0.426 (inactive). Next, GCGAUGAGGUGGACUUGUATT against ST3GAL1: 0.255 (inactive); GGGACAUGGGAAUGCAAUATT against MSR1: 0.0743 (inactive); GACCCACAAAUAUACCAUUTT against SMAP1: -0.201 (inactive). GACUCAUACGAGCGCAUUATT against SEMA4F: the median seed-adjusted z-score is 0.139 (inactive). Next, GGAGAAUGCCGAAGAGGAATT against POLR2F: -3.52 (active). For CGACACUUUCUAUCGACAATT against UBA3 the value was 0.605 (inactive); for GCCUCUAAGAGCUGAGAGATT against PRSS33, -0.588 (inactive); for CCGUCGAAUUUGAAGGUGATT against SULF1, -0.128 (inactive). For ACUGACAUUUUUCAACUCATT against ALDH1L1 the value was 0.0289 (inactive); for GCAUUUGGAUGGAUCAUGUTT against CD163, 0.021 (inactive); for GACUAUAACUUCCCGAAAATT against SYT11, 0.29 (inactive). With GCCCACAUGUUUAAGGACATT against KCTD9, the median seed-adjusted z-score was 1.31 (active). Next, GCUACAUCGAGGACCUUAATT against SERPINB1: 0.734 (inactive). On to GGAUCACUCUAACAUCGGATT against PDE1C, for which the median seed-adjusted z-score is 0.157 (inactive). For GAGUGGGAAUGGUCAGGCUTT against ADORA2B the value was -0.471 (inactive). Next, GGGCGAGUAUUAUGACUAUTT against MYO15A: 0.0508 (inactive); GGCUCAACGUAUAAGCGAATT against PIP5K1B: 0.0917 (inactive); CUACAGUCGGGAACAUGAATT against CLK3: -1.11 (active). As for GGUUCUAACUUCGAAAAAUTT against DNAJC8, the median seed-adjusted z-score was -1.62 (active).

With CCUCAAGGAUUGGGACUAUTT against SLC22A17, the median seed-adjusted z-score is -0.149 (inactive). With GAGCGAGACAUAAAAUAUUTT against ZNF257, the median seed-adjusted z-score is 0.306 (inactive).

On to GACUAAAGAUUCAGAUAAATT against TRIM13, for which the median seed-adjusted z-score is 0.712 (inactive). Take GCUGCGUCAUUUUCGAAAATT against MOXD1: the median seed-adjusted z-score was -0.162 (inactive). For CAGCUGUUGUUGAGCGAAUTT against CASP2, the median seed-adjusted z-score was 0.421 (inactive).

Regarding CAUCAAUGGUCAUAAUGCATT against HNRNPA2B1, the median seed-adjusted z-score is 1.33 (active). Turning to GCAUUUAGGUACCAGCUCATT against SLC39A2, the median seed-adjusted z-score was 0.0602 (inactive). With CUAUGACUGGAUUAGCGUATT against BEST2, the median seed-adjusted z-score is 0.415 (inactive). Next, GAUACUUUGCCGUCAAUUATT against CA5B: 0.317 (inactive); AGUAGAACGUGUACGCAGATT against MGST1: -0.0144 (inactive). As to CUACCGUGCAAGUUCAUUATT against CD3D, the median seed-adjusted z-score was -0.403 (inactive). Consider GACUGACACGGAAUAGUGUTT against ZNF286A, for which the median seed-adjusted z-score is 0.0368 (inactive). In the case of GCAUAUCUUCUAACUUGCATT against EVI1, the median seed-adjusted z-score is 0 (inactive). Next, CAUUAGCAGAUAUACUAUUTT against EEF1E1: -1.45 (active); GAACAACACCAACAUAAGATT against SMOC1: 0.0453 (inactive); GACUGACAUUGAGAUUACATT against CCT3: -0.416 (inactive). Next, GCUUUGGAAGGGUUUGAUATT against DCT: -0.184 (inactive); GGCAAAUGGUUGAGACUGATT against YWHAE: 1.38 (active); GGACAUGAACCUUAACGAATT against DIAPH2: -0.0149 (inactive). Next, CUGCAGUUCUUAAUACGAATT against PSMD1: -1.61 (active); CUAGGAAGAUAAUACCAGATT against BTRC: -0.0819 (inactive); CCUGGAAACUACAAGCCCATT against SIRT3: -0.341 (inactive).

Turning to GUUUGUAGGUCGUCAGAAATT against NDUFS6, the median seed-adjusted z-score is -0.0128 (inactive). Next, AGAUCAAGGUGUACGAGAUTT against KIF26A: -0.428 (inactive); GGACGAAUGAGUUCCAGUUTT against PCDHB8: 1.15 (active); GCAAGCUGCUGAUCGAGUUTT against KAT5: 0.32 (inactive). On to GCUGUGAAAUUGUUUCGAATT against IREB2, for which the median seed-adjusted z-score is 0 (inactive). For the sequence GAUGCGCACUCAGUCCUUATT against MLLT4, the median seed-adjusted z-score was -0.0762 (inactive). For GGAAUAACAGUUGUAGGAATT against TMTC3 the value was 0.266 (inactive). For GCUGGAAAAGGUUAACGAATT against PKNOX1 the value was 0.68 (inactive); for GAAUAGAGGAUAUCCUUGATT against KYNU, 0.00735 (inactive); for CCACAACGGACAGUCCAUATT against CYP17A1, -1.39 (active).

Take GGAACACCUUUAGUCAUGATT against ZNF790: the median seed-adjusted z-score was 0.245 (inactive).

As for GUGCCUUGCUAUUCUAAGATT against NEUROD1, the median seed-adjusted z-score was 0 (inactive). Turning to GGUCAUUGCCCGAACAAUATT against BNC1, the median seed-adjusted z-score is -0.631 (inactive).

For the sequence CCUUCAAUGUGGGCUACCATT against DEGS2, the median seed-adjusted z-score was -0.305 (inactive).

Regarding CUGGAUGAGGUGUACCUUATT against XPNPEP1, the median seed-adjusted z-score was -1.5 (active). On to UCCUUGUUGUGGACAGGGATT against SPINK4, for which the median seed-adjusted z-score was -0.0134 (inactive).
